Only some compounds are listed: those with a hit (about 7.9% of all), similar ones and a draw of the others.
FMDV antiviral = blocks foot and mouth disease virus; FMDV antiviral cell-based qHTS; Potency, µM (series often up to 57.9 µM), actives largely listed as inhibitors; hit rate 1.2% among 410,000; AID 1159524; calls by dose curve; tested in HEK293T cells; further: read-out not given here; nearly all actives have a fitted effect of over 45% in size
MARV entry inh = blocks Marburg virus binding to or entry into cells; AID 540276; Marburg virus pseudotyped entry inhibition, cell reporter; hit rate 1.8% among 300,000; Potency, µM (highest dose often 37.8 µM), actives largely listed as inhibitors; calls by dose curve; tested in HEK293 cells
Lassa entry inh = inhibitors of Lassa virus binding or cell entry; AID 540256; Potency, µM (series often up to 37.9 µM), usual class: inhibitors; Lassa virus pseudotype entry inhibition, cell reporter; hit rate 1.2% among 300,000; calls by dose curve; tested in HEK293 cells; further: nearly all actives have a fitted effect of over 50% in size
HCV inhibitor = HCV inhibition; Huh7.5.1 HCVcc-Cre infection, luciferase reporter, 44 h; Potency, µM (doses to about 41.8 µM), hits mostly inhibitors; hit rate 3.4% among 340,000; AID 651820; active means well fitted inhibition curve with a large enough effect; inconclusive means small, poorly fitted or top-dose-only effect, or another doubt; inactive means no such curve, though single readings can be large or run the other way
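Luciferase read-out (15 sec integration) after a 15 min room-temperature substrate step quantifies HCVcc-Cre infection. Cells, 1,000 per well, had compound added 4 h post-plating, then virus at ~0.5 moi, and were cultured 44 h.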
HCMV inh = blocks human cytomegalovirus replication. hit rate 4.5% among 410,000. HFF cells, HCMV-luciferase reporter, 72 h; hits give low values. activity change, negative = inhibition, % at 57.5 µM; in the data active means activity change below about -60%; inconclusive means no clear call, values can overlap the other calls; inactive means above about -39%
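Compounds were evaluated in HFFs infected with an HCMV luciferase reporter virus (MOI 1 PFU/cell). Luciferase in lysates collected 72 h post infection served as the replication measure.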
A number is an active result; . = inactive; ? = inconclusive; / = not tested or not shown; + = active, no number; [ ] = another dose, or the depositor's remark.

SMILES	FMDV antiviral	MARV entry inh	Lassa entry inh	HCV inhibitor	HCMV inh
O=C(Nc1ccccc1)Nc1cc(OCC(F)(F)F)cc(OCC(F)(F)F)c1	.	?	?	6.3µM	-100
O=C(Nc1ccc(S(=O)(=O)C(F)F)cc1)c1ccc2c(=O)n3c(nc2c1)CCC3	?	.	.	?	.
C=CCNC(=O)C1CCC(CNc2nc(=S)[nH]c3ccccc23)CC1 (configuration not stated)	.	/	/	?	.
CSC(=N)N	.	?	.	/	/
C=CCOC(=O)Nc1c(C(=O)OC)[nH]c2ccccc12	.	?	.	10µM	.
CCOc1ccc(NS(=O)(=O)c2ccc(C(=O)N3CCCC(C)C3)cc2)cc1 (configuration not stated)	.	?	?	?	-63.4
CCCCN(CC)CCCNC(=S)Nc1ccc2nc(N3CCN(C)CC3)cc(C)c2c1	.	2.5µM	?	.	.
CCC(Sc1nc2ccsc2c(=O)n1Cc1ccc(C(=O)O)cc1)C(=O)Nc1cc(Cl)ccc1C (configuration not stated)	.	/	/	/	-94.6
Cc1ccc(Cl)cc1NC(=S)N(CCCN1CCN(C)CC1)Cc1cccs1	.	?	/	6.3µM	.
COc1ccc(-n2c(-c3ccc(Br)cc3)nc(=S)c3c2CCCC3)cc1	.	.	.	.	.
CCOc1cc(C(=O)Nc2c(NC)c3ccccc3oc2=O)cc(OCC)c1OCC	.	.	.	/	.
S=C(NCCc1ccccc1)Nc1cccc2cnccc12	.	.	?	?	-95
CCCCn1nc(NC(=O)CC)c2cc3cc(OC)ccc3nc21	.	/	/	?	.
O=c1c(-c2ccc(F)cc2)nc2cnc(N3CCNCC3)nc2n1C1CC1	.	/	/	/	/
CCOC(=O)c1[nH]c2ccc(Cl)cc2c1NC(=O)/C=C/c1ccc2c(c1)OCO2	.	?	?	.	?
CCNc1ncc2nc(-c3ccc(F)cc3)c(=O)n(C)c2n1	.	/	/	/	/
CC(=O)c1cn(CC(=O)Nc2cccc(C)c2C)c2ccccc12	?	?	.	?	-70
COc1ccccc1OCC(=O)Nc1ccc(S(=O)(=O)N(C)c2ccccc2)cc1	.	/	/	11.2µM	.
CCN1CCN(Cc2ccc(NC(=O)c3ccc(C)c(NC(=O)c4ccnnc4)c3)cc2C(F)(F)F)CC1	.	/	/	.	.
O=[N+]([O-])c1cccc(-c2ccc(C(=S)N3CCOCC3)o2)c1	.	?	.	.	.
Cc1sc2ncnc(Nc3ccc(N4CCOCC4)cc3)c2c1-c1ccccc1	.	.	/	.	?
N#Cc1ccc(CSc2nnc(-c3cccc(S(=O)(=O)N4CCCCC4)c3)o2)cc1	.	?	?	?	-66
COc1ccccc1C(=O)Nc1ccc2nc(SCC(=O)N3CCCC3)sc2c1	?	.	.	/	.
O=C(C#Cc1ccccc1)c1cccc([N+](=O)[O-])c1	25µM	13µM	?	?	.
O=C(Nc1nnc(S(=O)(=O)N2CCCCC2)s1)c1ccc(F)cc1	.	/	.	/	.
SMILES	FMDV antiviral	MARV entry inh	Lassa entry inh	HCV inhibitor	HCMV inh
O=C(Nc1nc(-c2ccc(-c3ccccc3)cc2)cs1)C1=COCCO1	.	?	.	.	-64.0
COc1ccc(CNC(=O)CCCc2nnc3n(C(C)C)c(=O)c4sccc4n23)cc1	.	/	.	/	.
Cc1ccc(C2/C=C\CC(NC(=O)OCC3c4ccccc4-c4ccccc43)CC(=O)N2Cc2ccccc2)cc1 (configuration not stated)	.	/	/	17.8µM	.
Cc1cccc(-n2ncc3c2CCCC3NC(=O)C2(C(N)=O)CC2)c1C (configuration not stated)	?	?	?	1.6µM	.
Cc1ccc(CNC(=O)CN2C(=O)C3(SCC(=O)N3c3cc(C)cc(C)c3)c3ccccc32)cc1 (configuration not stated)	.	/	.	/	?
O=C(Nc1ccc(-c2nc3ccccc3s2)cc1)C1=COCCO1	10µM	0.794µM	2µM	.	.
COc1ccc(-n2cccc2/C=C2/NC(=O)N(c3cccc(Cl)c3)C2=O)cc1	.	.	.	.	.
Cc1ccc(-n2nnnc2Sc2nc([N+](=O)[O-])nn2C)c(C)c1	.	?	.	.	-70
O=C(OCc1ccc(F)cc1)c1cccnc1Cl	.	.	.	.	-60.4
COc1cc(C(CC(=O)N2CCCC2)c2c(OC)cc(OC)c3ccc(=O)oc23)cc(OC)c1OC (configuration not stated)	.	/	/	.	.
COc1cccc(/C=C2\SC(=S)N(CCCC(=O)Nc3ccc(C(=O)O)cc3)C2=O)c1	.	.	.	.	-80
c1ccc(C(Cc2nc(-c3ccncc3)no2)c2ccccc2)cc1	?	.	?	7.9µM	-69
CCN(CC)c1ccc2cc(-c3nnc(-c4ccccc4)o3)c(=O)oc2c1	.	?	.	.	.
CCOc1ccc(NC(=O)CCc2c(C)nc3cc(-c4ccccc4OC)nn3c2C)cc1	.	.	.	/	.
Cn1cnc2c(NC3CCCC3)ncnc21	.	.	/	/	/
COc1c(C=O)c2c(c(OC)c1OC)-c1ccc(OC)c(=O)cc1C(NC(C)=O)CC2 (configuration not stated)	.	.	?	.	-68
C=C(C)C1CC=C(C)/C(=N\NC(=S)Nc2ccc(C)cc2)C1 (configuration not stated)	.	?	12.6µM	?	.
CCN(Cc1ccccc1)C(c1ccc(Cl)cc1)c1nnnn1C(C)(C)C (configuration not stated)	?	?	?	.	-97
Cc1ccc2c(c1)c(=O)c1ccccc1n2CCCC(=O)Nc1cc(Cl)ccc1C	.	/	.	/	.
CC1CCCN(Cc2c(O)ccc3c(=O)c(-c4ccccc4Cl)c(C(F)(F)F)oc23)C1 (configuration not stated)	.	?	.	/	.
COc1ccc(/C=C2\SC(=S)N(CCCC(=O)Nc3ccc(C(=O)O)cc3)C2=O)cc1OC	.	.	.	.	.
COc1ccc(N2CCN(c3ncnc4scc(-c5ccccc5)c34)CC2)cc1	?	?	.	?	.
Cc1c(NC(=O)/C(C#N)=C/c2c(Oc3ccccc3)nc3ccccn3c2=O)c(=O)n(-c2ccccc2)n1C	?	?	.	.	.
COc1ccc(CN2CCN(c3ncnc4scc(-c5ccc(F)cc5)c34)CC2)cc1	?	12.6µM	?	?	.
COc1ccc(OC)c(C(=O)N2CCc3c(cnc(C)c3CNS(=O)(=O)N(C)C)C2)c1	.	/	/	/	/
SMILES	FMDV antiviral	MARV entry inh	Lassa entry inh	HCV inhibitor	HCMV inh
CC1=CC(=C2C(=O)c3ccccc3C2=O)C=C(C)O1	.	.	.	.	.
CN(CCc1ccccc1)C(=O)c1ccc(NC(=O)Cc2ccc(NC(=O)C3CCCN(C(=O)c4ccccc4)C3)cc2)cc1 (configuration not stated)	?	/	/	.[8.37 µM]	-76
CC(C)[C@H](NC(=O)c1ccccc1)C(=O)Nc1cccc(S(=O)(=O)N2CCOCC2)c1	.	.	.	.	+
Cc1ccc(Cc2cnc(NC(=O)c3ccc4c(c3)CC(c3ccccc3)OC4=O)s2)cc1 (configuration not stated)	.	.	.	/	.
COc1cc(C2c3cc4c(cc3OC(C)(N3CCCC3)C2C)OCO4)cc(OC)c1OC (configuration not stated)	.	?	?	?	-68
COc1cc2c(c(OC)c1OC)-c1ccc(OC)c(=O)cc1C(NC(C)=O)CC2 (configuration not stated)	.	/	/	.	-87
